# Tests used:
# Experiment in all cases: PBM binding z-score (relative to random genomic background probes); higher = stronger binding; sequences stand for … in GC…GCGATTGACAGCGTAGAATGAAGG
# [1] = test system: FXR:RXRa (NR concentration 270 nM, RXRa partner concentration 90 nM)
# Outline: (§1)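 The probes on custom Agilent 4×180K protein-binding microarrays were double-stranded, with 34-nt variable regions bearing direct-repeat seeds, single-nucleotide variants, half-site ablations and random human genomic background sequences. Incubation lasted 1 h with ligand-free nuclear receptor dimers in PBS pH 7.4, 2% milk, 0.02% Triton X-100, 1 mM DTT, 0.2 mg/mL BSA and 0.4 mg/ml salmon testes DNA. Antibodies against each partner (one per run) detected bound dimers, and fluorescence scans were regression-normalized. Binding z-scores take the random background probes as reference.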
# [2] = test system: LXRa:RXRa (NR concentration 270 nM, RXRa partner concentration 90 nM)
# Outline: as §1
# [3] = test system: LXRa homodimer (NR concentration 270 nM)
# Outline: as §1
# [4] = test system: LXRb:RXRa (NR concentration 270 nM, RXRa partner concentration 90 nM)
# Outline: as §1
# [5] = test system: LXRb homodimer (NR concentration 270 nM)
# Outline: as §1
# [6] = test system: PPARa:RXRa (NR concentration 270 nM, RXRa partner concentration 90 nM)
# Outline: as §1
# [7] = test system: PPARg:RXRa (NR concentration 180 nM, RXRa partner concentration 90 nM)
# Outline: as §1
# [8] = test system: PPARg:RXRa 270nM:90nM, anti-RXR (NR concentration 270 nM, RXRa partner concentration 90 nM)
# Outline: as §1
# [9] = test system: PPARg:RXRa 30nM:10nM, anti-RXR (NR concentration 30 nM, RXRa partner concentration 10 nM)
# Outline: as §1
# [10] = test system: PPARg:RXRa 90nM:30nM, anti-RXR (NR concentration 90 nM, RXRa partner concentration 30 nM)
# Outline: as §1
Sequence,PBM binding z-score [1],PBM binding z-score [2],PBM binding z-score [3],PBM binding z-score [4],PBM binding z-score [5],PBM binding z-score [6],PBM binding z-score [7],PBM binding z-score [8],PBM binding z-score [9],PBM binding z-score [10]
ATACCAAGCTGATCGTGAGGTCGTTGATACTAAC,0.705,0.688,0.391,0.818,-0.351,0.693,0.178,-0.0256,-0.198,-0.0126
TTACCAAGGTGAGCTGAGGTCATTGATCCAACTC,4.44,4.36,2.23,3.33,-0.78,3.78,1.69,2.46,0.796,1.62
CAAACTCGGTCAAAGGTCAAAGTCGAGCCAACCA,7.73,6.98,6.36,6.72,3.13,7.67,12.9,10.9,11.8,12.5
TCGAGTAGTTTACCAATGGGGCATTCAGCTTTCT,-0.0204,-0.0341,-0.552,0.423,-0.375,-0.115,-0.798,0.325,0.821,0.499
CCTCGGTGGACAGAAGGTCAGAGCTGTCCGCTTT,1.33,1.62,-0.089,0.847,-0.688,1.75,0.418,2.42,-0.194,1.62
TCATATAGGTAATACAGGTGAAAGACGGCATCTA,1.16,1.28,0.842,0.947,0.0154,1.94,1.92,2.73,4.26,3.41
